Screening data: PubChem, Broad Institute
MITF TRPM1 HTS: activators of MITF-driven TRPM1 promoter reporter, primary screen, cell-based, SK-MEL-5, luciferase, single point | activation, % at 12.5 µM | SK-MEL-5 TRPM1-promoter luciferase, 24 h; % of positive control, neutral wells = 0 | 300,000 tested, 0.75% active;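 active means mean activation of at least 80% with every replicate also reaching 80%; inconclusive means mean reaches 80% but some replicate falls short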;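 further: 0% = neutral control wells and 100% = parthenolide positive control wells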
esBAF inh: Bmi1 luciferase reporter increase in mESCs, primary screen, esBAF inhibitor project, mouse ES cells, Bmi1 luciferase knock-in, single point; reporter increase, % at 12.5 µM; 24 h; 100% = twice the neutral-well signal; AID 602393, 2012; 350,000 tested, 2% active; in the data active means activation above about 40%; inconclusive means no clear call, values can overlap the other calls;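 further: 0% = median of the plate's neutral control wells and 100% = double that signal; a rise in the Bmi1 reporter signal indicates esBAF inhibition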
Wnt act: Wnt/beta-catenin pathway activators, primary screen, cell-based, plate reader, single point. Wnt/beta-catenin reporter cell assay, activator. activation, % at 9.35 µM. 300,000 tested, 1.2% active; in the data active means activation above about 30%, passing the limit was not always enough; inconclusive means no clear call, values can overlap the other calls;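 further: 0% = neutral control wells and 100% = positive control wells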
Env fusion inh: inhibitors of HIV-1 Env-driven cell-cell fusion, primary screen, HeLa-JRFL effector, CEM21 target cells, luciferase | inhibition, % at 12.3 µM | 360,000 tested, 1.1% active | AID 651610, 2012;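 active means mean replicate inhibition score of at least 50 and every replicate individually at or above 50; inconclusive means only one of the two criteria met; inactive means mean below 50 and not all replicates reaching 50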;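 further: 0% = plate neutral controls and 100% = maraviroc near 300 nM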
miR122 inh: miR-122 Renilla sensor signal increase in Huh7, primary screen, miR-122 inhibitor project, cell-based, single point, plate reader; AID 602342, 2012; activation (reporter increase), % at 12.5 µM; Huh7 miR-122 Renilla luciferase sensor, 48 h; neutral wells = 0, positive control = 100; 340,000 tested, 0.3% active;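 active means mean replicate activation score at least 90 and every replicate individually at or above 90; inconclusive means only one of the two criteria met; inactive means neither criterion met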;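 further: higher luciferase means less miR-122 activity so hits act as miR-122 inhibitors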
* marks the source's active call; other numbers are inactive results; ? = inconclusive; nt = not tested or not shown; [ ] = another dose, or the depositor's remark. Rows were chosen to be rich in hits. Some 3.4% of all compounds tested hit in one or more screens of this group.

SMILES	MITF TRPM1 HTS	esBAF inh	Wnt act	Env fusion inh	miR122 inh
C[C@@H]1CN([C@H](C)CO)C(=O)c2cc(N(C)C)ccc2O[C@@H]1CN(C)S(=O)(=O)c1ccc(Cl)cc1	nt	3.6	nt	nt	98.3*[16.7 µM]
CCCCCCCn1c(NC(=O)CC)nc2ccccc21	nt	nt	-7.8	72.2*	9.2
Cc1ccc(S(=O)(=O)N2CCN(C(=O)Cc3ccc(S(=O)(=O)N4CCOCC4)s3)CC2)cc1	-4.1	-2.0	-0.8	38.4	-1.4
C[C@@H]1CCCCO[C@@H](CN(C)C(=O)CCC(F)(F)F)[C@H](C)CN([C@@H](C)CO)C(=O)c2cc(NS(=O)(=O)c3ccccc3)ccc2O1	nt	5.6	nt	-22.8[16.7 µM]	-5.2[16.7 µM]
COCC(=O)N(C)C[C@@H]1Oc2cc(C3=CCCC3)ccc2S(=O)(=O)N([C@@H](C)CO)C[C@@H]1C	nt	0.1	nt	1.5[16.7 µM]	nt
CCOc1ccc(-c2[nH]ncc2-c2ccc(OC)c(OC)c2)c(O)c1	-1.1	nt	nt	66.6*	49.3
Cc1ccc(NC(=O)Nc2ncccc2C)cc1	28.6	nt	29.6	-101.4	1.4
Nc1[nH]ncc1-c1ccc(Cl)cc1	10.9	nt	-2.5	11.2	nt
COc1ccc(NS(=O)(=O)c2cccc(C(=O)NNC(=O)CNC(=O)c3ccccc3F)c2)cc1	-3.0	-6.2	-1.2	nt	-8.5
COc1cccc(C(=O)Nc2cccc(C(=O)NC3=NN(c4c(Cl)cc(Cl)cc4Cl)C(=O)C3)c2)c1	nt	6.2	32.3*	-219.9	-1.1
COc1cc(NC(=O)c2cc3nc(C)cc(C)n3n2)c(OC)cc1Cl	99.9*	52.2*	nt	nt	-11.4
C[C@H]1CN([C@@H](C)CO)C(=O)c2cc(NS(=O)(=O)c3cn(C)cn3)ccc2O[C@@H]1CN(C)Cc1ccc(C(=O)O)cc1	nt	5.9	nt	nt	-6.3[16.7 µM]
CC1CCC(C(C)C)C(OC(=O)COC(=O)c2cc(O)ccc2N)C1 (configuration not stated)	-11.5	nt	33.9*	22.2	nt
COCCn1c(C)cc(C(=O)CSc2nc3ccccc3c(=O)n2Cc2ccco2)c1C	43.0	96.6*	55.3*	nt	-2.9
Cc1ccc2c(c1)COc1c3ccc(C(=O)N[C@@H](C)CO)cc3nn1-2	77.5	62.0*	18.1	-158.3	-15.3
O=C(C[C@H]1C[C@@H]2c3cc(NC(=O)C4CCC4)ccc3O[C@@H]2[C@@H](CO)O1)NC1CCCCC1	nt	8.6	nt	-12.2[16.7 µM]	-6.5[16.7 µM]
CCc1ccc([C@@H]2CC(=O)[C@@H]3CN(S(=O)(=O)c4ccc(Cl)cc4)[C@H](c4ccc(C)cc4)C[C@@H]3N2S(=O)(=O)c2ccc(C)cc2)cc1	nt	-3.1	-3.5	nt	1.4
CCOc1ccc(NC(=O)Nc2cccc(C(=O)O)c2)cc1	-93.7	-80.4	-30.6	63.5*	-3.6
C[C@@H]1CCCCO[C@@H](CN(C)C(=O)Nc2ccc(C(F)(F)F)cc2)[C@H](C)CN([C@@H](C)CO)C(=O)c2cc(NC(=O)Nc3ccc(F)cc3)ccc2O1	nt	1.6	nt	17.8[16.7 µM]	-1.9[16.7 µM]
COc1cccc(C(=O)Nc2cccc(SC)c2)c1	80.5*	60.4*	5.0	nt	0.0
CO[C@@H]1CN(C)C(=O)c2ccc(NC(C)=O)cc2OC[C@H](C)N(C(=O)C2CCOCC2)C[C@@H]1C	nt	-0.8	nt	nt	-18.3[16.7 µM]
CCOC(=O)C1=C(COC(=O)c2cccc(N(C)C)c2)NC(=O)NC1C (configuration not stated)	77.9	60.5*	38.1*	-41.0	-6.6
CCNC(=O)C[C@H]1CC[C@@H]2[C@@H](COc3ccc(NC(=O)Nc4ccccc4OC)cc3C(=O)N2C)O1	nt	0.3	nt	8.6[16.7 µM]	7.7[16.7 µM]
COc1ccc(NC(=O)Nc2ccccc2SC)cc1	34.9	28.3	39.6*	-21.5	0.7
O=C(NC1CCCC1)C1C(c2ccc(C(F)(F)F)cc2)=Nc2ccccc2N1C(=O)c1cccc(C(F)(F)F)c1 (configuration not stated)	nt	nt	-1.5	26.5	nt
SMILES	MITF TRPM1 HTS	esBAF inh	Wnt act	Env fusion inh	miR122 inh
Cc1cc(C)c2c(N)c(C(=O)NN)sc2n1	16.5	nt	3.8	4.1	nt
O=C(Cc1ccc(S(=O)(=O)N2CCOCC2)s1)N1CCN(S(=O)(=O)c2ccc(Cl)cc2)CC1	-18.7	10.4	-4.9	69.6*	-1.7
COCC(=O)NC[C@H]1[C@@H](c2ccccc2)[C@@H](CO)N1C(C)=O	nt	-0.7	nt	nt	0.0[16.7 µM]
O=C(NC1CCCCCCC1)c1ccc(Br)cc1	nt	nt	?	-56.2	-2.4
O=C1c2cccc3cccc(c23)C(=O)N1Cc1ccccc1	-4.7	nt	-4.1	10.3	nt
CCCNC(=O)[C@@H]1[C@@H](CO)[C@@H]2Cn3c(ccc(-c4ccccc4)c3=O)[C@@H]2N1CC1CC1	nt	5.8	nt	nt	-2.5[16.7 µM]
O=C(Nc1cccc(Cl)c1)C1=Cc2cc(Cl)ccc2OC1	17.5	9.1	nt	nt	6.9
CCC(C(=O)Nc1ccc(N2CCOCC2)c(S(=O)(=O)Nc2ccccc2OC)c1)c1ccccc1 (configuration not stated)	7.0	8.4	-3.5	-22.7	120.8*
CCOC(=O)N1CCN(C(=O)c2cccc(S(=O)(=O)Nc3ccc(F)cc3)c2)CC1	-4.7	nt	38.8*	-9.1	nt
O=c1[nH]c2ccccc2nc1/C=C/c1ccccc1	40.3	nt	?	-52.8	10.3
COc1ccc(NC(=O)Nc2ccc3c(c2)C(=O)N([C@@H](C)CO)C[C@H](C)[C@@H](CN(C)S(=O)(=O)c2c(C)noc2C)OCCCC[C@H](C)O3)cc1	nt	-2.5	nt	67.7*[16.7 µM]	-5.0[16.7 µM]
CO[C@H]1CN(C)C(=O)c2cc(NC(=O)Nc3ccc(Cl)cc3)ccc2OC[C@@H](C)N(C(=O)Nc2c(C)noc2C)C[C@@H]1C	nt	7.9	nt	7.5[16.7 µM]	0.4[16.7 µM]
Cc1ccc(S(=O)(=O)Nc2ccc3c(c2)CC(=O)N([C@@H](C)CO)C[C@@H](C)[C@H](CN(C)S(=O)(=O)c2ccc(C)cc2)O3)cc1	nt	7.2	nt	-12.3[16.7 µM]	8.5[16.7 µM]
COc1ccc(-c2ccn(-c3cccc(F)n3)n2)cc1	25.9	54.4*	8.0	-42.9	10.7
CN(C)C(=O)C[C@@H]1C[C@@H]2c3cc(NC(=O)NC4CCCC4)ccc3O[C@@H]2[C@H](CO)O1	nt	-5.9	nt	3.1[16.7 µM]	2.2[16.7 µM]
O=C(Nc1ccc2c(c1)C(=O)OC2)c1ccc(Cl)cc1Cl	74.9	52.8*	10.6	-24.1	-1.7
O=C(Nc1ccc(Cl)cc1)Nc1cccc(C(=O)O)c1	-80.1	nt	-0.7	71.3*	3.1
O=C(C[C@@H]1C=C[C@H](NC(=O)C2CC2)[C@H](CO)O1)NCCCN1CCOCC1	nt	1.0	nt	-5.3[16.7 µM]	nt
CCOc1ccccc1C(=O)NCC(=O)NNC(=O)CN(C)S(=O)(=O)c1ccc(Cl)cc1	-12.2	nt	1.2	69.5*	-5.2
CC(C)OCCCn1c(=S)[nH]c2ccc(N3CCOCC3)cc2c1=O	-1.2	8.7	nt	72.0*	-6.7
CNC(C)C#Cc1ccc2c(=O)c3ccccc3oc2c1 (configuration not stated)	71.2	50.8*	37.9*	-72.7	nt
COC(=O)c1ccc(CSC2=NC[C@@H]3[C@@H]4C(=O)N(Cc5ccccc5)C(=O)[C@@H]4[C@](C)(C(=O)OC)N23)cc1	1.6	2.0	-0.5	27.7	-4.0
CCOC(=O)c1cccc(NC(=O)CSc2nc3cccnc3n2C)c1	-10.8	-33.6	-8.3	62.5*	-5.7
CCCNC(=O)N1C[C@H](O)COC[C@H]2O[C@H](CC(=O)N3CCCCC3)CC[C@@H]21	nt	-5.6	nt	nt	-1.1[16.7 µM]
CCCNC(=O)N1[C@H](C#N)[C@H](c2ccc(-c3cccc(OC)c3)cc2)[C@@H]1CO	nt	12.9	nt	58.2*[16.7 µM]	nt
O=C(N/N=C/c1ccco1)c1cc(-c2ccc3ccccc3c2)n[nH]1	7.9	60.1*	nt	nt	4.1
Cc1nn(-c2ccccn2)c2c1-c1nc(N)ncc1CC2	110.2*	?	29.6	-268.6	-5.9
